Values joined by “and” are separate entries in the source; they are usually repeats but may differ in a detail not shown here. Equal values may be shown once. The source holds several records for some structures; these can differ, active in one and inactive in another. Active and inactive are the calls of the source. Rule for the calls: active = hit-call score of the fitted dose curve at least 0.9, where 1 is the maximum; inactive = score below 0.9.
What was measured:
[1] = ATG_CRE_CIS: Attagene CIS-FACTORIAL HepG2 Assay for human cAMP Responsive Element (CRE) binding protein 3 (AID 2282926); details: HepG2 CRE cis-reporter, Attagene multiplexed mRNA; actives raise or lower the signal
Procedure, shortened: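 We dosed HepG2 cells bearing multiple cis-promoter reporter units for 24 h and measured reporter mRNA by RT-PCR with capillary electrophoresis detection. Bidirectional concentration-response fitting used DMSO as negative control.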

[2] = biological target: CCAAT/enhancer-binding protein beta (Homo sapiens) (UniProt P17676); test: ATG_C_EBP_CIS: Attagene CIS-FACTORIAL HepG2 Assay for human CCAAT/Enhancer Binding Protein (C/EBP) beta (AID 2282927); details: HepG2 Attagene cis-factorial transcription factor reporter; actives raise or lower the signal
CCAAT/enhancer-binding protein beta (Homo sapiens), sequence (P17676 whole entry, looked up): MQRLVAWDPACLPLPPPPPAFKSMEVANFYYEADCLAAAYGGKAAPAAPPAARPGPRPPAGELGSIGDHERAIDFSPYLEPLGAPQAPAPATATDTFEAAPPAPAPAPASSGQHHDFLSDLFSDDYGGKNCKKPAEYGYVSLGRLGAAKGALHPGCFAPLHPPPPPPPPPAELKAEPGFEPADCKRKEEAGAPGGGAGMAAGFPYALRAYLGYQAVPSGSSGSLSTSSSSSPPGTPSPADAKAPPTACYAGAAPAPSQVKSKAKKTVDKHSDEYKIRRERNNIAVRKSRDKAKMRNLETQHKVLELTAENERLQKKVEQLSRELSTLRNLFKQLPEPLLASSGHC
Procedure, shortened: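 Changes in reporter mRNA, rather than exogenous chimeric receptor activity, reflect native C/EBP signalling in transfected HepG2 cells dosed for 24 h; transcripts are detected by RT-PCR and capillary electrophoresis.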

[3] = ATG_CMV_CIS: Attagene CIS-FACTORIAL HepG2 Assay for human CMV (Internal Marker) (AID 2282928); details: HepG2 CMV promoter reporter, transcription factor profiling; actives raise or lower the signal;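 note: endpoint acts as a background internal control marker rather than a target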
Procedure, shortened: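 Endogenous transcription factor activity read in HepG2 via transfected cis-promoter reporter units. After 24 h dosing, reporter mRNA measured by RT-PCR/capillary electrophoresis; gain or loss of signal fit relative to DMSO.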

[4] = biological target: Aryl hydrocarbon receptor (Homo sapiens) (UniProt P35869); test: ATG_Ahr_CIS: Attagene CIS-FACTORIAL HepG2 Assay for human Aryl Hydrocarbon Receptor (Ahr) (AID 2282930); details: HepG2 AhR cis-factorial reporter transcription; actives raise or lower the signal
Aryl hydrocarbon receptor (Homo sapiens), sequence (P35869 whole entry, looked up): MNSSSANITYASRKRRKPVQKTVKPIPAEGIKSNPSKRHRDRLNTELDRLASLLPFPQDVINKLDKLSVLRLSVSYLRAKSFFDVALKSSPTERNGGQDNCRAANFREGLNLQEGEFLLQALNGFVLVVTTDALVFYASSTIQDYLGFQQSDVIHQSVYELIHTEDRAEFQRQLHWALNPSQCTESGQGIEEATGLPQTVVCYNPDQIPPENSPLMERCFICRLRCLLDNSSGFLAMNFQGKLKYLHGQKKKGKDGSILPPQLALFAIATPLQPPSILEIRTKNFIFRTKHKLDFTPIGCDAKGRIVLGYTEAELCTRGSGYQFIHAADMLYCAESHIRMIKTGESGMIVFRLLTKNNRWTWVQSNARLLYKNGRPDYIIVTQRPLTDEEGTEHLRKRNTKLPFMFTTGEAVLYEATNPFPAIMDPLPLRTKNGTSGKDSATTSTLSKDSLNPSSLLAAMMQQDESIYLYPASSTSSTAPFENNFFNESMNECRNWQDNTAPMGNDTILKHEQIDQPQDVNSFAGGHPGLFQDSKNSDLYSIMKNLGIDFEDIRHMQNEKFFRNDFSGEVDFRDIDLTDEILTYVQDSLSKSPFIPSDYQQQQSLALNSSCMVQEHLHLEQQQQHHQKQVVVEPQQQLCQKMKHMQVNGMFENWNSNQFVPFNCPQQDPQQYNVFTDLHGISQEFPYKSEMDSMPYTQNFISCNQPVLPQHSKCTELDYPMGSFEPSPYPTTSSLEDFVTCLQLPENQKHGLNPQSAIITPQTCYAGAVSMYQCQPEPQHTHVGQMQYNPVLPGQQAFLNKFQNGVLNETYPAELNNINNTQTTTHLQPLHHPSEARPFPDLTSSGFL
Procedure, shortened: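 HepG2, transient MRTU (cis) transfection, 24 h exposure. RNA → cDNA → PCR → 6-FAM primer extension → HpaI 2 h 37 C → CE. Fit: bidirectional, DMSO baseline.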

[5] = ATG_AP_1_CIS: Attagene CIS-FACTORIAL HepG2 Assay for human Activator Protein 1 (AP-1) (AID 2282931); details: HepG2 Attagene cis-factorial AP-1 reporter mRNA; actives raise or lower the signal
Procedure, shortened: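 Fluorescence of labelled PCR fragments separated by capillary electrophoresis gives reporter mRNA levels. HepG2 with transfected cis-regulated reporter units, 24 h exposure; DMSO serves as baseline for bidirectional curve fits.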

[6] = ATG_BRE_CIS: Attagene CIS-FACTORIAL HepG2 Assay for human Bone Morphogenetic Protein (BMP) Response Element (BRE) (AID 2282933); details: HepG2 BMP response element reporter, Attagene transcription factor profiling; actives raise or lower the signal
Procedure, shortened: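 A HepG2 multiplex reporter system measured inducible reporter mRNA 24 h post-dosing. Detection: RT-PCR, 6-FAM primer extension, HpaI digestion, capillary electrophoresis. Activity fitted bidirectionally relative to DMSO.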

[7] = biological target: Retinoic acid receptor alpha (Homo sapiens) (UniProt P10276); test: ATG_DR5_RAR_CIS: Attagene CIS-FACTORIAL HepG2 Assay for human Retinoic Acid Receptor Alpha (RARE), DR5 submotif (AID 2282934); details: HepG2 Attagene cis-factorial RARE DR5 reporter, mRNA; actives raise or lower the signal;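 for AC50: reporter responds to endogenous RAR alpha beta and gamma in HepG2 not RARA alone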
Retinoic acid receptor alpha (Homo sapiens), sequence (P10276 whole entry, looked up): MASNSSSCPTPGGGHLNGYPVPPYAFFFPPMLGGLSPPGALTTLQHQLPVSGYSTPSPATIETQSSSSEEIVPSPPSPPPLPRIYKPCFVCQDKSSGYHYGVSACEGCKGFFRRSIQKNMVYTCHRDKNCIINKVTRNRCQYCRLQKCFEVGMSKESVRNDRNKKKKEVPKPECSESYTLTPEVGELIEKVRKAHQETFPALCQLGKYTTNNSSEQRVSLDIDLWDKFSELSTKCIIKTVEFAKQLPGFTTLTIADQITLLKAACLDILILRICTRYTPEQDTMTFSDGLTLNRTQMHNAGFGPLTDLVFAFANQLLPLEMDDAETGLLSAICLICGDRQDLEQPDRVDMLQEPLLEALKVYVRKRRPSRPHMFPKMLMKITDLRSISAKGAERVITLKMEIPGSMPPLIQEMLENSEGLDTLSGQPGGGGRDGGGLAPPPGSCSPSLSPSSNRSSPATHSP
Procedure, shortened: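 HepG2, transient cis-reporter transfection, 24 h exposure. mRNA readout: RT-PCR, FAM label, HpaI cut, capillary electrophoresis. DMSO baseline, gain/loss fitting.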

[8] = biological target: Transcription factor E2F1 (Homo sapiens) (UniProt Q01094); test: ATG_E2F_CIS: Attagene CIS-FACTORIAL HepG2 Assay for human E2F Transcription Factor 1 (AID 2282935); details: HepG2 Attagene cis-reporter, E2F reporter RNA transcripts; actives raise or lower the signal
Transcription factor E2F1 (Homo sapiens), sequence (Q01094 whole entry, looked up): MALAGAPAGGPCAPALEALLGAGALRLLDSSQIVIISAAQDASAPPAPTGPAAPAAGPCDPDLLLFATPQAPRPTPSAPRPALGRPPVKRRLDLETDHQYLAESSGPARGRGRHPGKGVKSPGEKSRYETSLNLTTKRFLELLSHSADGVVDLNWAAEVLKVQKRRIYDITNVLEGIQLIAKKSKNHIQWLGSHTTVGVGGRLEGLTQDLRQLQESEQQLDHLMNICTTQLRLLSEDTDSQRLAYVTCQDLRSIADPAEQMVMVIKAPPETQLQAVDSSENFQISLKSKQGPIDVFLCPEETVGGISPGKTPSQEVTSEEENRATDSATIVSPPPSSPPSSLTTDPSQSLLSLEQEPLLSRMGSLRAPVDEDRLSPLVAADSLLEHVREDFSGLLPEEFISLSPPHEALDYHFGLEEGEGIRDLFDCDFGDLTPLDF
Procedure, shortened: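 Total RNA from 24 h-treated, reporter-transfected HepG2 cells undergoes DNase I treatment, oligo(dT) reverse transcription, PCR and 6-FAM primer extension before capillary electrophoresis.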

[9] = ATG_E_Box_CIS: Attagene CIS-FACTORIAL HepG2 Assay for human Enhancer Box (E-box) (AID 2282936); details: HepG2 E-box cis-reporter transcription, actives raise or lower the signal
Procedure, shortened: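 DMSO served as negative control and baseline for bidirectional fitting. Human hepatoma HepG2 cells, transiently transfected with cis-reporter constructs, were dosed 24 h; reporter mRNA read by RT-PCR and capillary electrophoresis.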

[10] = ATG_M_61_CIS: Attagene CIS-FACTORIAL HepG2 Assay for M61 Transcription Factor (Internal Marker) (AID 2282937); details: HepG2 Attagene CIS-FACTORIAL M61 internal marker reporter; actives raise or lower the signal
Procedure, shortened: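 This endpoint serves as an internal background control within a multiplexed HepG2 cis-reporter panel. Cells are exposed for 24 h; reporter mRNA is amplified, fluorescently labelled and sized by capillary electrophoresis, with DMSO as negative control.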

[11] = ATG_EGR_CIS: Attagene CIS-FACTORIAL HepG2 Assay for human Early Growth Response 1 (EGR1) (AID 2282938); details: HepG2 Attagene CIS-FACTORIAL EGR reporter mRNA; actives raise or lower the signal
Procedure, shortened: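 HepG2, transient MRTU transfection (cis promoters), 24 h compound. RNA → RT (oligo-dT) → PCR → 6-FAM labelling → HpaI cut → CE fluorescence. Bidirectional fit, DMSO baseline.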

[12] = ATG_M_19_CIS: Attagene CIS-FACTORIAL HepG2 Assay for M19 Transcription Factor (Internal Marker) (AID 2282939); details: HepG2 Attagene CIS-FACTORIAL M19 internal marker reporter; actives raise or lower the signal
Procedure, shortened: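 Chemical-treated HepG2 (24 h) with MRTU constructs; reporter transcripts detected by fluorescent RT-PCR fragment analysis on capillary electrophoresis. Internal background marker, DMSO as baseline.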

[13] = ATG_ERE_CIS: Attagene CIS-FACTORIAL HepG2 Assay for Estrogen Response Element (ERE) (AID 2282940); details: HepG2 ERE cis-reporter, Attagene RNA transcript; actives raise or lower the signal
Procedure, shortened: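 Human liver cells (HepG2) bearing transiently transfected, promoter-regulated reporter units were exposed 24 h. Reporter mRNA induction was detected by capillary electrophoresis of labelled RT-PCR products and fitted bidirectionally to DMSO.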

[14] = ATG_Ets_CIS: Attagene CIS-FACTORIAL HepG2 Assay for human Erythroblast Transformation Specific (ETS) (AID 2282941); details: HepG2 ETS cis-reporter transcription, actives raise or lower the signal
Procedure, shortened: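 Steps: transfect HepG2 with multiple reporter units; treat compound 24 h; isolate RNA, DNase-treat, reverse-transcribe; PCR-amplify, label with 6-FAM, digest with HpaI; separate by capillary electrophoresis. Activity fitted both directions versus DMSO.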

[15] = biological target: Hepatocyte nuclear factor 3-beta (Homo sapiens) (UniProt Q9Y261); test: ATG_FoxA2_CIS: Attagene CIS-FACTORIAL HepG2 Assay for human Forkhead box A2 (FOXA2) (AID 2282942); details: HepG2 cis-reporter transcription factor activity, 24 h; actives raise or lower the signal
Hepatocyte nuclear factor 3-beta (Homo sapiens), sequence (Q9Y261 whole entry, looked up): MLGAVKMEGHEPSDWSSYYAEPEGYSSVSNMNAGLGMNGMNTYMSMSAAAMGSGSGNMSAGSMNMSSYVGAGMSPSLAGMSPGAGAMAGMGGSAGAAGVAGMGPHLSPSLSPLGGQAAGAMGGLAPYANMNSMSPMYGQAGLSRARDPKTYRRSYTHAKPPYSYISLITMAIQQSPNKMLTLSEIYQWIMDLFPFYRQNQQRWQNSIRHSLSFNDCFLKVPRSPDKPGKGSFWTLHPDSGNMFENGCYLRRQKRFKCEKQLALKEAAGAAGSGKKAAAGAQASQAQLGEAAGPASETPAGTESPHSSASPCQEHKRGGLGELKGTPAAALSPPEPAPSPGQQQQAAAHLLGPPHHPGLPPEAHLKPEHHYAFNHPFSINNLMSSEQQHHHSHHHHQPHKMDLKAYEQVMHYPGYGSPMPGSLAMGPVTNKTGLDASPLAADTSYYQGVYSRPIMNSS
Procedure, shortened: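 Cells: HepG2, transient multiplex reporter transfection. Exposure 24 h. Detection: reporter-specific RT-PCR, fluorescent labelling, restriction digest, capillary electrophoresis. Analysis: bidirectional curve fit, DMSO as negative control.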

[16] = ATG_FoxO_CIS: Attagene CIS-FACTORIAL HepG2 Assay for human Forkhead box O (FoxO) (AID 2282943); details: HepG2 Attagene cis-reporter, FoxO element, mRNA; actives raise or lower the signal
Procedure, shortened: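 Human hepatoma HepG2 cells carry transiently introduced reporter transcription units controlled by cis promoter elements. Chemical treatment lasted 24 h, and mRNA signal was compared with DMSO.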

[17] = ATG_GATA_CIS: Attagene CIS-FACTORIAL HepG2 Assay for human GATA Binding Protein (AID 2282944); details: HepG2 GATA cis-element reporter, Attagene multiplex mRNA; actives raise or lower the signal
Procedure, shortened: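 Transfected cis-reporter HepG2 cells were treated with chemicals for 24 hours. Total RNA was then converted to cDNA, amplified with reporter-specific primers and analysed by fluorescent capillary electrophoresis, using DMSO-treated wells as baseline.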

[18] = ATG_GLI_CIS: Attagene CIS-FACTORIAL HepG2 Assay for human Zinc Finger Protein GLI1 (AID 2282945); details: HepG2, Attagene cis-factorial reporter mRNA, GLI element; actives raise or lower the signal
Procedure, shortened: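 Bidirectional curve fits relative to DMSO, using reporter mRNA levels from RT-PCR plus capillary electrophoresis. Cells were HepG2 transiently carrying cis-regulated reporter constructs, harvested 24 h after dosing.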

[19] = ATG_AP_2_CIS: Attagene CIS-FACTORIAL HepG2 Assay for human Activator Protein 2 (AP-2) (AID 2282932); details: HepG2 AP-2 cis-reporter, Attagene transcription factor profiling; actives raise or lower the signal
Procedure, shortened: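 Step one: transient transfection of HepG2 with reporter transcription units. Step two: 24 h chemical exposure. Step three: RNA extraction, RT-PCR, labelled fragment analysis by capillary electrophoresis; DMSO serves as baseline.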

[20] = ATG_DR4_LXR_CIS: Attagene CIS-FACTORIAL HepG2 Assay for human Liver X Receptor (LXR), DR4 submotif (AID 2282929); details: HepG2 Attagene DR4 cis-reporter, mRNA transcription; actives raise or lower the signal
Procedure, shortened: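 Endogenous factor activity at a DR4 cis-element is read as reporter mRNA in transiently transfected HepG2 cells. Exposure lasts 24 h; transcripts are amplified, fluorescently labelled and sized by capillary electrophoresis, with DMSO as baseline.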

## CC[C@@H]1C[C@H](N(Cc2cc(C(F)(F)F)cc(C(F)(F)F)c2)C(C)=O)c2cc(C(F)(F)F)ccc2N1C(=O)OC(C)C
[1]
  outcome: inactive
[2]
  outcome: inactive
[3]
  outcome: inactive
[4]
  outcome: inactive
[5]
  outcome: inactive
[6]
  outcome: inactive
[7]
  AC50: 362 nM (active)
[8]
  outcome: inactive
[9]
  outcome: inactive
[10]
  outcome: inactive
[11]
  outcome: inactive
[12]
  outcome: inactive
[13]
  outcome: inactive
[14]
  outcome: inactive
[15]
  outcome: inactive
[16]
  outcome: inactive
[17]
  outcome: inactive
[18]
  outcome: inactive

## Cc1c2ccccc2c(C)c2c1ccc1ccccc12
[1]
  outcome: inactive
[2]
  outcome: inactive
[3]
  AC50: 33.1 µM (active)
[4]
  AC50: 3.38 µM (active)
[5]
  AC50: 25.5 µM (active)
[19]
  outcome: inactive
[6]
  AC50: 14.6 µM (active)
[7]
  AC50: 53300 nM (active)
[8]
  outcome: inactive
[9]
  AC50: 8.32 µM (active)
[10]
  outcome: inactive
[11]
  outcome: inactive
[12]
  AC50: 33.4 µM (active)
[13]
  AC50: 3.55 µM (active)
[14]
  outcome: inactive
[15]
  outcome: inactive
[17]
  outcome: inactive
[18]
  outcome: inactive

## O=C1c2ccccc2C(=O)N1CCc1noc(-c2ccc(CN3CCCCCC3)s2)n1
[1]
  outcome: inactive
[2]
  outcome: inactive
[3]
  outcome: inactive
[4]
  outcome: inactive
[5]
  AC50: 24.7 µM (active)
[6]
  AC50: 56.6 µM (active)
[7]
  outcome: inactive
[8]
  outcome: inactive
[9]
  outcome: inactive
[10]
  outcome: inactive
[11]
  outcome: inactive
[12]
  outcome: inactive
[13]
  outcome: inactive
[14]
  outcome: inactive
[15]
  outcome: inactive
[16]
  outcome: inactive
[17]
  outcome: inactive
[18]
  outcome: inactive

## CC(C)(c1cc(Br)c(O)c(Br)c1)c1cc(Br)c(O)c(Br)c1
[1]
  AC50: 46 µM (active) and 44.2 µM (active)
[2]
  outcome: inactive
[3]
  AC50: 53.3 µM (active) and 58.5 µM (active)
[5]
  AC50: 58.4 µM (active) and 53.2 µM (active)
[6]
  AC50: 46.6 µM (active)
  outcome: inactive
[7]
  AC50: 25.6 µM (active) and 14.2 µM (active)
[8]
  outcome: inactive
[9]
  outcome: inactive
[10]
  outcome: inactive
[11]
  AC50: 47.1 µM (active) and 37.6 µM (active)
[12]
  outcome: inactive
[14]
  outcome: inactive
[15]
  outcome: inactive
[17]
  AC50: 58.1 µM (active)
  outcome: inactive
[18]
  AC50: 49.8 µM (active) and 50.8 µM (active)

## CN1C(=O)CC[C@H]1c1cccnc1
[1]
  outcome: inactive
[2]
  outcome: inactive
[3]
  outcome: inactive
[4]
  outcome: inactive
[5]
  outcome: inactive
[6]
  outcome: inactive
[8]
  outcome: inactive
[9]
  outcome: inactive
[10]
  outcome: inactive
[11]
  outcome: inactive
[12]
  outcome: inactive
[14]
  outcome: inactive
[15]
  outcome: inactive
[17]
  outcome: inactive
[18]
  outcome: inactive

## Cc1cc(F)ccc1-c1cc(N2CC[C@@H](O)[C@H]2CO)ncc1N(C)C(=O)C(C)(C)c1cc(C(F)(F)F)cc(C(F)(F)F)c1
[1]
  outcome: inactive
[2]
  outcome: inactive
[3]
  outcome: inactive
[4]
  outcome: inactive
[5]
  outcome: inactive
[19]
  outcome: inactive
[6]
  outcome: inactive
[7]
  outcome: inactive
[8]
  outcome: inactive
[9]
  outcome: inactive
[10]
  outcome: inactive
[11]
  outcome: inactive
[12]
  outcome: inactive
[13]
  outcome: inactive
[14]
  outcome: inactive
[15]
  outcome: inactive
[16]
  outcome: inactive
[18]
  outcome: inactive

## OC12N=C(c3ccccc3)SC1Cc1cc(Cl)ccc12 (stereo unspecified)
[1]
  outcome: inactive
[2]
  outcome: inactive
[3]
  outcome: inactive
[20]
  outcome: inactive
[4]
  AC50: 2.32 µM (active)
[5]
  AC50: 3.8 µM (active)
[6]
  outcome: inactive
[7]
  outcome: inactive
[8]
  outcome: inactive
[9]
  outcome: inactive
[10]
  outcome: inactive
[11]
  outcome: inactive
[12]
  outcome: inactive
[13]
  AC50: 1.16 µM (active)
[14]
  outcome: inactive
[15]
  outcome: inactive
[18]
  outcome: inactive

— PubChem BioAssay (EPA / NIEHS)
